Assay outcomes from PubChem.
A selection: hits, their analogues and other compounds. The true share with any hit is near 1.7%.
hERG WT inh = qHTS for Inhibitors of KCHN2 3.1: Wildtype qHTS; actives 0.37% (n = 340,000); AID 720551, 2013; activity change, % at 1.84 µM; U2OS, BacMam KCNH2, thallium flux FluxOr; active compounds read low; Voltage-gated inwardly rectifying potassium channel KCNH2 (Homo sapiens), Q12809;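 active = maximum activity change below -70%; inconclusive = maximum activity change between -70% and -50%; inactive = maximum activity change above -50%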
Target sequence (Q12809 whole entry, looked up): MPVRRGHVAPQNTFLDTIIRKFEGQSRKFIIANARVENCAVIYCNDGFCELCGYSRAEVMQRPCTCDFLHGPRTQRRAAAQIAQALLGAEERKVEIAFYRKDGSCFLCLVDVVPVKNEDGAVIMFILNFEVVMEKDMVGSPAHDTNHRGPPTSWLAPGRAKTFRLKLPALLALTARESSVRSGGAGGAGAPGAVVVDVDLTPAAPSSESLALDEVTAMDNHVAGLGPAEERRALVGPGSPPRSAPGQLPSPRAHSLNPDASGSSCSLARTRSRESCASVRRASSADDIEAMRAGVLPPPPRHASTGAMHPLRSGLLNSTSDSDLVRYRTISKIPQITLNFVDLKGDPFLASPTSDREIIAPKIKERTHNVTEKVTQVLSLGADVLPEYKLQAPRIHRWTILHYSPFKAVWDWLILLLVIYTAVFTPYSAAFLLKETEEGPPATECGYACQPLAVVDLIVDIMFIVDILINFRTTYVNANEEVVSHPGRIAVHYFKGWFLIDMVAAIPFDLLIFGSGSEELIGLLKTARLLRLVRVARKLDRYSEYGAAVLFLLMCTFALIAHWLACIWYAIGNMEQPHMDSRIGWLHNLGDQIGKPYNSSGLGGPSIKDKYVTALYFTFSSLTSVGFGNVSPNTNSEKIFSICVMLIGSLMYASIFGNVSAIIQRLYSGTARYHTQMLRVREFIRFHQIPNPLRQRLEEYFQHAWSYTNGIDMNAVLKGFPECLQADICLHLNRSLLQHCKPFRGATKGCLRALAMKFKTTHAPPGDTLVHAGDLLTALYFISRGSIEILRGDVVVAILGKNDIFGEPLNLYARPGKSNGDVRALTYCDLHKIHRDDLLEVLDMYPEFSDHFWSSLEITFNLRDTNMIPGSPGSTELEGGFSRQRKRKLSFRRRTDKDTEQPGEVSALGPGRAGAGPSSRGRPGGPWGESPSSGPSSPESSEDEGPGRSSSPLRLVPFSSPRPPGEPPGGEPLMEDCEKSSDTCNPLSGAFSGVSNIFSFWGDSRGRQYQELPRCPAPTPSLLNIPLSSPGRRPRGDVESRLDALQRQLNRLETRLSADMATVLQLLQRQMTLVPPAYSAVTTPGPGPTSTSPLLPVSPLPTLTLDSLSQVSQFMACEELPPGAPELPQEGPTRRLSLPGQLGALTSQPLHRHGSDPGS
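U2OS cells transduced with wild-type KCNH2 virus are loaded with FluxOr dye for 45 min, and thallium flux is measured in kinetic reads before and after stimulation buffer. Rate constants are normalized to DMSO controls.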
Giardia kill = Small Molecules that selectively kill Giardia lamblia: qHTS; Giardia lamblia trophozoite viability; AID 540267, 2011; actives 0.15% (n = 340,000); activity change, % at 7.66 µM, hits read low; in the data active = activity change below about -80%; inconclusive = between about -30% and that limit;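 also: parasites exposed to compound for two days anaerobically before the ATP read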
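Killing of trophozoites was scored by loss of ATP luminescence after a 48 hrs anaerobic exposure to compounds at 37 deg C, using 100 cells per well.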
USP1 inh = Inhibitors of USP1/UAF1: Primary Screen. Ubiquitin carboxyl-terminal hydrolase 1 (Homo sapiens), O94782. actives 0.23% (n = 390,000). Potency, µM (titrated, usually from 57.1 µM), for inactives: at the top dose activity change, negative = inhibition, most hits filed as inhibitors. recombinant USP1/UAF1, Ub-Rhodamine cleavage fluorescence; active = well fitted inhibition curve with a large enough effect; inconclusive = small, poorly fitted or top-dose-only effect; inactive = no such curve, though single readings can be large or run the other way; also: potency is read from the fitted curve at half-maximal effect; nearly all actives have a fitted effect of over 60% in size
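1 nM enzyme complex + cpd, 15 min RT; start with Ub-Rho 150nM final; kinetic fluorescence ex 480/em 540, 6 reads q60 s. Buffer 50mM HEPES pH 7.8, 0.5mM EDTA, 0.1 mg/ml BSA, 1mM TCEP, 0.01% Tween-20.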
KCNH2 3.1 inh = qHTS for Inhibitors of KCHN2 3.1: Mutant qHTS | Potassium voltage-gated channel subfamily H member 2, brain isoform KCNH2 3.1 (human) | U2OS KCNH2 3.1, thallium flux FluxOr; active compounds read low | actives 0.95% (n = 340,000) | activity change, % (tested at about 1.8 µM);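 active = maximum activity change below -70%; inconclusive = maximum activity change from -70% to -50%; inactive = maximum activity change above -50%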;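 also: thallium influx rate constant from kinetic fluorescence after stimulation buffer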
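FluxOr-based Tl+ influx in U2OS cells transduced with KCNH2 3.1 virus; rate constants normalized to DMSO controls.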
Coupling enz = qHTS Assay for Inhibitors of Fructose-1,6-bisphosphate Aldolase from Giardia Lamblia: Coupling assay counterscreen. coupling enzyme system counterscreen, AmpLite Red fluorescence. AID 2472, 2010. actives 0.67% (n = 290,000). activity change, negative = inhibition, % at 58.2 µM, hits read low; in the data active = activity change below about -30%
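Activity here indicates interference with the coupling reaction, not aldolase inhibition. Compounds at 57.5 uM final met coupling enzymes for 10 min at RT; substrate and AmpLite Red detection followed, with a 525/598 nm fluorescence read after 20 min.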
* hit, by the source's call; i = inactive; u = inconclusive; x = no result shown; ! = a repeat was not active. % is scaled to controls: 0 for no effect and ±100 for the full control effect.

SMILES | hERG WT inh | Giardia kill | USP1 inh | KCNH2 3.1 inh | Coupling enz
COC(=O)N1C2(C=CC1(C)C(=O)NCc1ccc(N(C)C)cc1)CCCCC2 (configuration not stated) | x | x | x | x | 0
CN(C)c1ccc(/C=C/C(=O)c2cccc(Br)c2)cc1 | -149* | 15 | i | -115* | -1
O=C(CNc1cccc2ccccc12)N/N=C/c1cccc(Oc2ccccc2)c1 | -10 | -8 | -15% | 0 | -32*
CCOc1ccc2noc3c2c1C(=O)c1ccccc1-3 | -2 | 23 | -18% | 7 | -45*
COC(C[C@H](O)C[C@@H](O)[C@H](C)OCc1ccccc1)OC | -8 | 8 | -23% | -2 | 6
COc1ccc(N2CC(NC(=O)COc3ccccc3C)CC2=O)cc1OC (configuration not stated) | x | x | -21% | x | x
Cc1cc(NC(=O)NC(=O)c2ccccc2NC(=O)C(C)N)ccc1Oc1ncc(Br)cn1 (configuration not stated) | -6 | 16 | -15% | 11 | x
COC(=O)c1ccc(CN2CCC(n3nccc3NC(=O)C3CCCC3)CC2)cc1 | 40 | 4 | -20% | -7 | x
Cc1ccc(-n2ncc3c(NCc4cccnc4)ncnc32)cc1C | 5 | 26 | -11% | -7 | 0
Nc1ccc2c(c1)C(=O)C(=O)c1ccccc1-2 | -5 | 12 | 1.3µM* | -8 | 0
CCN(CC)CCOC(=O)C(Cc1ccco1)Cc1cccc2ccccc12 (configuration not stated) | -7 | 15 | -8% | -74* | x
Cc1ccc(NC(=O)CSc2nc3ccccc3c(=O)n2CCCN2CCCCC2)cc1Cl | -15 | -5 | -4% | -74* | 1
COC(=O)c1ccc(CN2CCC(n3nccc3NC(=O)C3CC3)CC2)cc1 | 25 | -21 | -5% | 8 | 1
CC(C)(C)NC(=O)COC(=O)c1cc(F)c(F)cc1Cl | -16 | -7 | -13% | 3 | -61*
CCN(CC)c1ccc(S(=O)(=O)N2CCOCC2)cc1NC(=O)COC(=O)/C=C/c1ccc(C)o1 | 0 | 1 | -14% | -12 | x
O=C(C[n+]1cc(Br)cc(Br)c1)c1cccc([N+](=O)[O-])c1 | -9 | -14 | -21% | -80* | -1
COc1ccccc1N1CCN(S(=O)(=O)CCNC(=O)Cc2ccc(Cl)cc2)CC1 | x | x | -26% | x | x
N#CC1=C2SCN(C3CCCCC3)CN2C(=O)CC1c1c(F)cccc1Cl (configuration not stated) | x | x | 32µM* | x | x
Cc1ccc(NC(=O)Nc2ncccc2C)cc1 | -4 | 4 | 2% | -15 | 1
O=C(O)c1ccc(/C=N/NC(=O)c2ccc(CN3c4cccc5cccc(c45)S3(=O)=O)cc2)cc1 | -8 | 1 | -19% | -23 | -7
COC(=O)c1c(O)cc(C(C)(C)C)n(-c2ccc(F)cc2)c1=O | -116* | -3 | -7% | -216* | 3
O=C(/C=C/c1ccc([N+](=O)[O-])cc1)Nc1ncc([N+](=O)[O-])s1 | x | -82* | -2% | 11 | 8
CC(O)C(NS(=O)(=O)c1ccc(Cl)cc1)C(=O)OCCOc1ccc(F)cc1 (configuration not stated) | -15 | x | -22% | 3 | x
Cc1ccc(C(=O)N/N=C/c2ccc([N+](=O)[O-])s2)cc1 | 6 | -93* | 1% | -14 | x
Cc1ccc(NC(=O)c2c(C)oc3ccc(O)c(CN(C)Cc4ccccc4)c23)c(C)c1 | x | x | -25% | x | x
SMILES | hERG WT inh | Giardia kill | USP1 inh | KCNH2 3.1 inh | Coupling enz
O=C(NCCc1ccc(Cl)cc1)c1c2c(nc3ccccc13)C(=O)N(C1CCCCC1)C2 | x | x | -16% | x | x
COc1ccc(C(=O)Nc2nc3c(s2)Cc2cc(OC)ccc2-3)cc1 | -11 | -6 | -17% | -3 | x
Cc1nc(SCC(=O)N2CCCC2=O)c2c(C)c(C)sc2n1 | -90* | x | -2% | 10 | x
Cn1c(COc2ccc(Br)cc2)nnc1SC1CCc2ccccc2C1=O (configuration not stated) | -2 | -3 | -10% | -12 | -57*
COc1cc(/C=N/NC(=O)CN2CCCCC2)ccc1OCc1ccc(Br)cc1 | 27 | 4 | -18% | -90* | -1
O=C(O)c1cc(N(Cc2ccccc2O)Cc2ccccc2O)ccc1O | x | 7 | x | x | -15
COC(CNC(=O)c1ccc2c3c(onc13)-c1ccccc1C2=O)OC | 2 | -15 | 18µM* | 1 | -24
Cc1cccc(OCCCc2c(C)n[nH]c2C)c1 | -3 | -2 | 0% | -75* | 0
COc1cccc2c1C(=N)c1c(O)c3c(c(O)c1C2=O)CC(O)(C(C)=O)CC3OC1CC(N)C(O)C(C)O1 (configuration not stated) | -2 | -3 | -26% | -16 | x
CC1(OC(=O)C2CCCC2)C(=O)C=C2C=C(c3ccsc3)N(C3CCCC3)C=C2C1=O (configuration not stated) | x | -22 | u | x | -32*!
CCC(=O)Nc1ccc(C2C(=O)c3ccccc3C2=O)cc1 | -8 | -82* | -13% | 23 | -1
O=[N+]([O-])c1ccc(C=NN2CCOCC2)s1 | -11 | x | -10% | 10 | x
CCOc1ccc(N)cc1OC | -2 | -15 | -20% | -2 | -33*
O=C(NC1CC1)c1nc(Cn2cc([N+](=O)[O-])cn2)no1 | -73* | 37 | -25% | 3 | x
COc1ccc(/C=N/NC(=O)c2nc(-c3ccccc3)cc(-c3ccccc3)n2)cc1 | -24 | -1 | -8% | -88* | 1
CC(C)Sc1nnc2c3ccccc3n(C)c2n1 | x | 18 | x | x | x
O=C(CNC(=S)N(CCCN1CCOCC1)Cc1cccs1)N1CCCCCC1 | -148* | 22 | -1% | -181* | 2
CSc1ccccc1NC(=O)COc1ccc(Cl)cc1C | 1 | -16 | -21% | -2 | -2
O=C(COc1ccccc1)N1CCN(S(=O)(=O)Cc2ccccc2)CC1 | -269* | 10 | -26% | -9 | 4
Cc1ccc(CC(=O)Nc2ncc([N+](=O)[O-])s2)cc1 | -10 | -91* | -8% | -8 | 8
N#CN=c1snc(-c2ccccc2)n1-c1ccc(Br)cc1 | x | 18 | x | x | x
CCOc1ccc(N(CC(=O)N/N=C/c2ccccn2)S(=O)(=O)c2ccc(Cl)cc2)cc1 | -4 | -16 | -25% | -81* | x
